Experimental findings from PubChem BioAssay AID1817 (Sanford-Burnham Center for Chemical Genomics, 2009) are described below.

Hit rate of the full screen: of about 290,000 compounds, about 50 (0.02%) were called active.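 How the source made its calls: active means displacement of at least 50% at 20 µM, with a fluorescence ratio check between 0.3 and a set limit; inactive means the rest.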 The sample as a whole holds a higher share of actives than the screen did. Results with a measured potency or affinity are listed apart.

The target in this test is E3 ubiquitin-protein ligase SIAH1 (Homo sapiens) (UniProt Q8IUQ4). The experiment in a line: Siah-1 peptide-binding antagonists, primary screen, biochemical, fluorescence polarization, rhodamine-plectin, uHTS (AID 1817).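 Further: plate controls were Siah plus tracer with DMSO for no effect and tracer alone without Siah for full effect.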 Particulars: Siah-1 / rhodamine-plectin peptide fluorescence polarization; at 20 µM; stronger effect = higher value.
Sequence of E3 ubiquitin-protein ligase SIAH1 (Homo sapiens) (Q8IUQ4 whole entry, looked up): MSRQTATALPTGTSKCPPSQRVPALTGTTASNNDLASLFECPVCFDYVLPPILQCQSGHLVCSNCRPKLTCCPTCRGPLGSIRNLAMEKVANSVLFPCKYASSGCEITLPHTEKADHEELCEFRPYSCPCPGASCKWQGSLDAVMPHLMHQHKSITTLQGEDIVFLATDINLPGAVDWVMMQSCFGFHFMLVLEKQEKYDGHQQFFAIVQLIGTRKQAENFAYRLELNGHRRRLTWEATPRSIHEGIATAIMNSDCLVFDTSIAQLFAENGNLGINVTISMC
On to `CCCCNC1=CC(=O)C(=O)c2ccccc21`, for which the displacement is 60% (active). The figure for `Cc1ccc(NC2=CC(=O)C(=O)c3ccccc32)cc1` is 3.3% (inactive); for `CCN(CC)CCOC(=O)c1ccc(N/C=C(/C#N)c2nc(-c3cccc(OC)c3)cs2)cc1` it is -5.2% (inactive); for `O=C(CN1C(=O)N/C(=C\c2ccccc2OCc2ccc(C(=O)O)cc2)C1=O)Nc1ccccc1F` it is 10.4% (inactive).

Regarding `Cc1nc(NC(=S)NC(=O)c2cncc(Br)c2)ccc1Br`, the displacement was -7% (inactive). The figure for `C1CC2CN(c3nc4nonc4nc3N3CCSCC3)CCN2C1` (stereo not given) is 1.1% (inactive); for `C=CCc1cccc2cc(C(=O)Nc3ccc(NC(C)=O)cc3)c(=O)oc12` it is 9.1% (inactive); for `COc1ccccc1NC(=O)CN(Cc1ccco1)C(=O)c1ccc(-n2nc(C)cc2C)cc1` it is -1.4% (inactive). As for `COCCNC(=O)CSc1nc2cc(OC)c(OC)cc2c(=O)n1Cc1ccc(OC)cc1`, the displacement was 0.2% (inactive). For the molecule `O=C(O)CCNc1cc(N2CCN(C(=O)c3ccco3)CC2)c2noc3c2c1C(=O)c1ccccc1-3`, the displacement is 63% (inactive). In the case of `COc1ccccc1C(=O)Nc1ccnn1C1CCN(Cc2ccc3nonc3c2)CC1`, the displacement was 7.2% (inactive). Take `C=CCNC(=S)Nc1ccc2nc(C)c(C)nc2c1`: the displacement is 3.4% (inactive). Consider `CC1=C(C#N)c2nc(N)c(C#N)c(C)c2/C1=C\c1ccc(C)cc1`, for which the displacement was -2.8% (inactive). The same measure for `Cc1ccc(S(=O)(=O)N2CCN(c3cccc(C)c3)CC2)cc1`: 12.1% (inactive). The same measure for `O=c1[nH]n(-c2ccccc2)c(=O)c2ccccc12`: 0% (inactive); for `Nc1ccc(Br)c2c1C(=O)c1ccccc1C2=O`: 7.9% (inactive). The figure for `CN(c1ccccc1)c1ccc(/C=c2\s/c(=C(/C#N)C(=O)C(C)(C)C)n(Cc3ccco3)c2=O)cc1` is 102% (active); for `CC(=O)Nc1ccc(C(=S)NCCCO)cc1` it is -4.5% (inactive); for `CC(C)(C)c1nnc(N/N=C/c2ccc(Br)cc2)n(N)c1=O` it is 7.3% (inactive).

In the case of `O=C(Nc1ccc(Nc2ccncc2)cc1)c1ccc([N+](=O)[O-])cc1`, the displacement is 2.7% (inactive). The same measure for `O=C(Nc1ccc(Nc2ccncc2)cc1)c1ccc(Nc2ccnc3ccc([N+](=O)[O-])cc23)cc1[N+](=O)[O-]`: 17.2% (inactive); for `O=C(Nc1ccc(S(=O)(=O)N2CCOCC2)cc1)c1ccc(S(=O)(=O)N2CCOCC2)cc1`: -5.8% (inactive). The same measure for `NS(=O)(=O)c1ccc(NC(=O)c2ccc(-c3ccccc3)cc2)cc1`: 42.1% (inactive); for `O=c1cc2oc3cc(O)c(O)cc3c(-c3ccccc3O)c-2cc1O`: 83.3% (active). Consider `Cc1ccc(C(=O)Nc2ccc(Oc3ccc(C(=O)O)c(C(=O)O)c3)cc2)cc1C`, for which the displacement is -3% (inactive). The same measure for `CC(=O)Nc1ccc(N=Cc2c(O)c3ccccc3oc2=O)cc1`: 1.2% (inactive); for `CC(C)(C)c1nnc(N/N=C/c2ccccc2)n(N)c1=O`: 51.9% (active). The figure for `COc1cc(S(=O)(=O)NC(C)C)ccc1Cl` is 3% (inactive); for `Oc1ccc(Cl)cc1N=Nc1ccccc1` it is 12.6% (inactive); for `O=C(O)c1nc(-c2ccccc2)n(-c2cccc(C(F)(F)F)c2)n1` it is -2.9% (inactive). In the case of `COc1cccc(C(=O)N2CCN(Cc3ccccc3Br)CC2)c1`, the displacement is 3.1% (inactive). The same measure for `O=C(COC(=O)c1ccc2c(c1[N+](=O)[O-])C(=O)c1ccccc1C2=O)NC1CC1`: 76.3% (active). The same measure for `COc1cccc(C(C(=O)NC2CCCCC2)N(C(=O)c2cccs2)c2ccc3c(c2)OCO3)c1` (stereo not given): -1% (inactive); for `Nc1ccc(-c2c3ccc(=O)cc-3oc3cc(O)ccc23)cc1C(=O)O`: 3% (inactive); for `Oc1c(/C=N/Nc2cccc3cccnc23)ccc2ccccc12`: 93.1% (active). On to `O=C(NN1C(=O)C2C3C=CC(C3)C2C1=O)c1ccncc1` (stereo not given), for which the displacement was 3.2% (inactive). The same measure for `CCOC(=O)N1CCN(c2cc(NCCC(=O)O)c3c4c(onc24)-c2ccccc2C3=O)CC1`: 16.7% (inactive).

Turning to `COc1cc(NS(=O)(=O)c2ccc(NC(=O)/C(=C/c3ccccc3Cl)NC(=O)c3ccccc3)cc2)nc(OC)n1`, the displacement is 13.9% (inactive). The figure for `O=[N+]([O-])c1cc(Cc2ccccc2)cc(C=Nc2ccc(N3CCOCC3)cc2)c1O` is 50% (active); for `O=C(CN1C(=O)N/C(=C\c2ccccc2OCc2ccc(C(=O)O)cc2)C1=O)Nc1ccc(F)cc1` it is 1.1% (inactive). For `Cc1cc(NS(=O)(=O)c2ccc(NC(=O)C(C)Oc3cc(C)c(Cl)c(C)c3)cc2)no1` (stereo not given), the displacement is 0.9% (inactive). Turning to `COCCNC(=O)/C(C#N)=C/c1ccc(OCc2ccc(F)cc2)cc1`, the displacement is -1.7% (inactive).

In the case of `O=C(NCc1ccc(F)cc1)c1cc(-c2cccs2)on1`, the displacement was 3.6% (inactive).

Turning to `O=c1ccc2cc(S(=O)(=O)N3CCN(c4ccc(Cl)cc4)CC3)ccc2o1`, the displacement was -0.9% (inactive).

In the case of `O=C1C=C(Nc2ccccc2)c2ccccc2C1=O`, the displacement is 45.4% (inactive). The figure for `O=C(N1CCN(c2ccccc2F)CC1)C12CC3CC(CC(C3)C1)C2` is -8.1% (inactive); for `Cn1c(Cc2csc(N)n2)nnc1SCC(=O)NC1CCCCC1` it is 0.1% (inactive); for `CN(CC(=O)Nc1cccc(F)c1)C(=O)c1ccc(-c2ccc(Cl)cc2)o1` it is 4.6% (inactive). The figure for `Cc1ccsc1C=Nc1ccc(O)cc1` is 55.3% (active); for `CCCN1C(=O)/C(=c2\s/c(=C3\C=Cc4ccccc4N3CC)c(=O)n2-c2ccccc2)SC1=S` it is -1.6% (inactive); for `OCCNC(=S)Nc1ccc2nsnc2c1` it is -1.1% (inactive).

Consider `Cc1oc2cc(O)ccc2c(=O)c1-c1ccccc1`, for which the displacement is 8.8% (inactive). For `COc1ccc(N2CCN(C(C)C(=O)N3CCc4ccccc43)CC2)cc1` (stereo not given), the displacement is -5.4% (inactive). The figure for `COc1cc([N+](=O)[O-])ccc1NC(=S)Nc1cccc(C(=O)O)c1` is -2.6% (inactive). The same measure for `CC12CCC(C(=O)NCc3ccco3)(OC1=O)C2(C)C` (stereo not given): 1.5% (inactive); for `O=C(NC1CCCC1)c1ccc(COc2ccccc2Br)o1`: 2.7% (inactive).

Regarding `COc1ccc2c(c1O)C(=O)c1ccccc1C2=O`, the displacement was 2.4% (inactive).

Take `COC(=O)c1ccc2c(=O)n(CCCN3CCCC3=O)c(=S)[nH]c2c1`: the displacement is -3.7% (inactive).

For `CCc1nnc(NS(=O)(=O)c2ccc(NC(=S)NC(=O)/C=C/c3ccccc3)cc2)s1`, the displacement was 11.7% (inactive). The figure for `Oc1ccc(/C=N/Nc2cccc3cccnc23)c(O)c1` is -3.9% (inactive); for `CC(C)CNS(=O)(=O)c1ccc(CC(C)C)cc1` it is 1.9% (inactive).

Consider `O=S(=O)(O)c1cccc(N=Nc2c(O)ccc3ccccc23)c1`, for which the displacement is -4.3% (inactive). The same measure for `CCO/C=C1\C(=O)N(c2ccccc2)C(=O)c2ccccc21`: 1.1% (inactive); for `Cc1nc(N)sc1-c1csc(Nc2ccccn2)n1`: -1.4% (inactive). The same measure for `Cc1cc(C)n2nnnc2c1C#N`: 1.6% (inactive); for `Cc1cc(CN(C)C(=O)CC2C(=O)NCCN2Cc2ccc(-c3ccccc3)cc2)on1` (stereo not given): -0.5% (inactive); for `C/C(=N\NC(=O)c1nnn(-c2nonc2N)c1CN1CCCCC1)c1ccccc1O`: -0.3% (inactive). The figure for `COC(=O)c1cc2ccccc2oc1=O` is -2.6% (inactive); for `O=C(NCc1ccco1)/C(=C\c1ccc(F)cc1)NC(=O)c1ccco1` it is 5.4% (inactive); for `CN(CCOc1ccccc1)S(=O)(=O)c1ccc2oc3ccccc3c2c1` it is 2.8% (inactive). For `CCOc1ccc2noc3c2c1C(=O)c1ccccc1-3`, the displacement was 37.3% (inactive).

For the molecule `Cc1cc(/C=C2\NC(=O)NC2=O)c(C)n1-c1ccc(N2CCOCC2)cc1`, the displacement is -9.1% (inactive). Consider `COc1ccc(-c2cc(C(=O)N3CCc4ccccc4C3)no2)cc1`, for which the displacement is 0.3% (inactive). The figure for `COc1cc2ncnc(NCc3ccccc3C)c2cc1OC` is 4.9% (inactive). The same measure for `CCc1nc(Cl)c(C#N)c2c1CCCC2`: 3.8% (inactive); for `Cc1[nH]c2ccccc2c1C(=O)CSc1nc2ccccc2[nH]1`: -0.5% (inactive). On to `COc1ccc(OCC(O)CNC(=O)c2ccccc2C(=O)O)cc1` (stereo not given), for which the displacement is 8.1% (inactive). The same measure for `O=C(NCc1ccccn1)C1CCN(S(=O)(=O)N2CCCC2)CC1`: 3.2% (inactive); for `CCO/C=C1/C(=O)N(CC)c2ccccc21`: -7.3% (inactive). The figure for `CCOC(=O)CN1C(=O)CN(c2ccc(C)cc2)C1=O` is 5.5% (inactive); for `N#Cc1ccc(NC(=O)CNc2cc(S(=O)(=O)N3CCOCC3)ccc2NCC2CCCO2)cc1` (stereo not given) it is -0.4% (inactive); for `O=C(Nc1ccc(Nc2ccncc2)cc1)c1ccc(Nc2ccnc3ccc([N+](=O)[O-])cc23)cc1` it is 60% (active).

Regarding `Cc1ccc(N(C)S(=O)(=O)c2cc3c(cc2C)NC(=O)CO3)cc1`, the displacement is -1% (inactive). As for `Cc1ccc(N=Cc2sccc2C)cc1C`, the displacement was 1.9% (inactive). The same measure for `O=c1[nH]c(-c2ccccc2Cl)nc2c1sc(=S)n2-c1ccccc1`: 2.3% (inactive); for `CC(C)N1CCC(N2CCN(C/C=C/c3ccc(F)cc3)CC2CCO)CC1` (stereo not given): 12% (inactive). The figure for `Cc1cccc(C)c1NC(=O)C1CCCN1S(=O)(=O)c1ccc2c(c1)n(C)c(=O)c(=O)n2C` (stereo not given) is 2.2% (inactive). The figure for `CC1=C([N+](=O)[O-])C(c2ccccc2)NC(=O)N1` (stereo not given) is -5.5% (inactive); for `O=S(=O)(c1ccc(Cl)cc1)N1CCN(C2CCN(Cc3ccccc3)CC2)CC1` it is 3% (inactive). Turning to `Oc1ccccc1/C=N/NC(=S)NC1CC2CC1C1C=CCC21` (stereo not given), the displacement was 2.4% (inactive).
